The values below come from article PMC9911399, “Two distinct binding modes provide the RNA-binding protein RbFox with extraordinary sequence specificity”.

The chains are these.
T1: RBFOX1 RRM (Homo sapiens, UniProt Q9NWB1 109-208)
T1 sequence: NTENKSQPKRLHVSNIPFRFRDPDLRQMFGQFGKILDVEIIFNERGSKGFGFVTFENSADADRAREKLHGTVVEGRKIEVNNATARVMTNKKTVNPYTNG

B1: UGUUCGU (DNA:RNA)
RNA: GGGAGACCGGAAUUCAGAUUGUCCUGUUCGUUUAAAUCCCGUCGUAGCCACCA
DNA 1: CAATCTGAATTCCGGTCTCCC
DNA 2: TGGTGGCTACGACGGGATT
B2: UGUGUGG (DNA:RNA)
RNA: B1 RNA with U28G, C29U, U31G
DNA 1: CAATCTGAATTCCGGTCTCCC
DNA 2: TGGTGGCTACGACGGGATT
B3: UGGUGUG (DNA:RNA)
RNA: B1 RNA with U27G, C29G, G30U, U31G
DNA 1: CAATCTGAATTCCGGTCTCCC
DNA 2: TGGTGGCTACGACGGGATT
B4: AUCUUGC (DNA:RNA)
RNA: B1 RNA with U25A, G26U, U27C, C29U, U31C
DNA 1: CAATCTGAATTCCGGTCTCCC
DNA 2: TGGTGGCTACGACGGGATT
B5: AUGACCA (DNA:RNA)
RNA: B1 RNA with U25A, G26U, U27G, U28A, G30C, U31A
DNA 1: CAATCTGAATTCCGGTCTCCC
DNA 2: TGGTGGCTACGACGGGATT
B6: CUAAUUG (DNA:RNA)
RNA: GGGAGACCGGAAUUCAGAUUGUCCCUAAUUGUUAAAUCCCGUCGUAGCCACCA
DNA 1: CAATCTGAATTCCGGTCTCCC
DNA 2: TGGTGGCTACGACGGGATT
B7: GGCCUGU (DNA:RNA)
RNA: B1 RNA with U25G, U27C, U28C, C29U
DNA 1: CAATCTGAATTCCGGTCTCCC
DNA 2: TGGTGGCTACGACGGGATT
B8: GAUUAGC (DNA:RNA)
RNA: B1 RNA with U25G, G26A, C29A, U31C
DNA 1: CAATCTGAATTCCGGTCTCCC
DNA 2: TGGTGGCTACGACGGGATT
B9: UGCAACU (DNA:RNA)
RNA: B1 RNA with U27C, U28A, C29A, G30C
DNA 1: CAATCTGAATTCCGGTCTCCC
DNA 2: TGGTGGCTACGACGGGATT
B10: GGGCCGG (DNA:RNA)
RNA: B1 RNA with U25G, U27G, U28C, U31G
DNA 1: CAATCTGAATTCCGGTCTCCC
DNA 2: TGGTGGCTACGACGGGATT
B11: UGUUCUG (DNA:RNA)
RNA: B1 RNA with G30U, U31G
DNA 1: CAATCTGAATTCCGGTCTCCC
DNA 2: TGGTGGCTACGACGGGATT
B12: CCUGUGC (DNA:RNA)
RNA: B6 RNA with U26C, A27U, A28G, U30G, G31C
DNA 1: CAATCTGAATTCCGGTCTCCC
DNA 2: TGGTGGCTACGACGGGATT
B13: CGUUCUG (DNA:RNA)
RNA: B1 RNA with U25C, G30U, U31G
DNA 1: CAATCTGAATTCCGGTCTCCC
DNA 2: TGGTGGCTACGACGGGATT
B14: CUGUUUG (DNA:RNA)
RNA: B6 RNA with A27G, A28U
DNA 1: CAATCTGAATTCCGGTCTCCC
DNA 2: TGGTGGCTACGACGGGATT
B15: UGUUUGC (DNA:RNA)
RNA: B1 RNA with C29U, U31C
DNA 1: CAATCTGAATTCCGGTCTCCC
DNA 2: TGGTGGCTACGACGGGATT
B16: CUGUCGU (DNA:RNA)
RNA: B1 RNA with U25C, G26U, U27G
DNA 1: CAATCTGAATTCCGGTCTCCC
DNA 2: TGGTGGCTACGACGGGATT
B17: CGUUUGC (DNA:RNA)
RNA: B1 RNA with U25C, C29U, U31C
DNA 1: CAATCTGAATTCCGGTCTCCC
DNA 2: TGGTGGCTACGACGGGATT
B18: CUGUUGU (DNA:RNA)
RNA: B6 RNA with A27G, A28U, U30G, G31U
DNA 1: CAATCTGAATTCCGGTCTCCC
DNA 2: TGGTGGCTACGACGGGATT
B19: CGUCCUG (DNA:RNA)
RNA: B6 RNA with U26G, A27U, A28C, U29C
DNA 1: CAATCTGAATTCCGGTCTCCC
DNA 2: TGGTGGCTACGACGGGATT
B20: CGUGUGC (DNA:RNA)
RNA: B1 RNA with U25C, U28G, C29U, U31C
DNA 1: CAATCTGAATTCCGGTCTCCC
DNA 2: TGGTGGCTACGACGGGATT
B21: UGUGUGC (DNA:RNA)
RNA: B1 RNA with U28G, C29U, U31C
DNA 1: CAATCTGAATTCCGGTCTCCC
DNA 2: TGGTGGCTACGACGGGATT
B22: UGUUUUG (DNA:RNA)
RNA: B1 RNA with C29U, G30U, U31G
DNA 1: CAATCTGAATTCCGGTCTCCC
DNA 2: TGGTGGCTACGACGGGATT

Residue numbers refer to the chain shown, from its start. The full ranking holds about 16,000 sequences; the median of “ka relative to ugcaugu” is about 0.0091, and the highest 2% start at about 0.032. What follows is part of a selection rich in the highest values, with near analogues and random picks from the rest.

The target in the assay is T1, RBFOX1 RRM. Nature of the assay: EMSA; HiTS-Eq, 1 nM pool, 10 min; buffer printed only for the single-RNA assays: 10 mM Tris pH 7.5, 150 mM NaCl, 3.4 mM EDTA, 0.001% NP-40, 30 C. Conditions: tags: His6 N-terminal (pET28a); label: 5' 32P. Put shortly: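 A pool of RNA with 7 randomized nucleotides, 5′-radiolabelled and with DNA-annealed flanks, was equilibrated at 1 nM for 10 min in 50 µL with purified RbFox RRM, wild type or mutant, across increasing protein concentrations. Free RNA was separated by 8% native PAGE, excised, reverse-transcribed, barcoded by PCR and sequenced. Relative association constants were obtained from read-count changes of each RNA species versus the control reaction and normalised to the cognate motif.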
Take B1: the binding signal was 0.0328 KA relative to UGCAUGU.
As to B2, the binding signal was 0.0178 KA relative to UGCAUGU.
B3: the binding signal was 0.029 KA relative to UGCAUGU.
Take B4: the binding signal is 0.0138 KA relative to UGCAUGU.
Turning to B5, the binding signal is 0.00337 KA relative to UGCAUGU.
Consider B6, for which the binding signal is 0.013 KA relative to UGCAUGU.
For B7, the binding signal is 0.0238 KA relative to UGCAUGU.
In the case of B8, the binding signal was 0.0124 KA relative to UGCAUGU.
B9: the binding signal was 0.0132 KA relative to UGCAUGU.
On to B10, for which the binding signal was 0.0124 KA relative to UGCAUGU.
For the molecule B11, the binding signal is 0.0328 KA relative to UGCAUGU.
Turning to B12, the binding signal is 0.0232 KA relative to UGCAUGU.
With B13, the binding signal was 0.0207 KA relative to UGCAUGU.
Regarding B14, the binding signal is 0.0332 KA relative to UGCAUGU.
B15: the binding signal was 0.0351 KA relative to UGCAUGU.
Take B16: the binding signal was 0.0193 KA relative to UGCAUGU.
Consider B17, for which the binding signal is 0.019 KA relative to UGCAUGU.
For the molecule B18, the binding signal is 0.0226 KA relative to UGCAUGU.
Consider B19, for which the binding signal is 0.0127 KA relative to UGCAUGU.
For the molecule B20, the binding signal was 0.0146 KA relative to UGCAUGU.
Turning to B21, the binding signal is 0.0333 KA relative to UGCAUGU.
In the case of B22, the binding signal was 0.0286 KA relative to UGCAUGU.
